High-throughput results deposited in PubChem by National Center for Advancing Translational Sciences (NCATS).
Most compounds without a hit are left out; they make up all but 7.3% or so of the library.
FLuc modulator = qHTS profiling assay for firefly luciferase inhibitor/activator using purifed enzyme and Km concentrations of substrates (counterscreen for miR-21 project); Potency, µM (titrated, usually from 57.5 µM), for inactives: top-dose activity change, negative = inhibition, actives largely listed as inhibitors; Luciferin 4-monooxygenase (Photinus pyralis), P08659; 360,000 compounds, 6.9% hits; purified FLuc, Km substrates, luminescence inhibition;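 also: plate controls were vehicle for no effect and reference inhibitor for full effect; nearly all actives have a fitted effect of over 55% in size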
Target sequence (P08659 whole entry, looked up): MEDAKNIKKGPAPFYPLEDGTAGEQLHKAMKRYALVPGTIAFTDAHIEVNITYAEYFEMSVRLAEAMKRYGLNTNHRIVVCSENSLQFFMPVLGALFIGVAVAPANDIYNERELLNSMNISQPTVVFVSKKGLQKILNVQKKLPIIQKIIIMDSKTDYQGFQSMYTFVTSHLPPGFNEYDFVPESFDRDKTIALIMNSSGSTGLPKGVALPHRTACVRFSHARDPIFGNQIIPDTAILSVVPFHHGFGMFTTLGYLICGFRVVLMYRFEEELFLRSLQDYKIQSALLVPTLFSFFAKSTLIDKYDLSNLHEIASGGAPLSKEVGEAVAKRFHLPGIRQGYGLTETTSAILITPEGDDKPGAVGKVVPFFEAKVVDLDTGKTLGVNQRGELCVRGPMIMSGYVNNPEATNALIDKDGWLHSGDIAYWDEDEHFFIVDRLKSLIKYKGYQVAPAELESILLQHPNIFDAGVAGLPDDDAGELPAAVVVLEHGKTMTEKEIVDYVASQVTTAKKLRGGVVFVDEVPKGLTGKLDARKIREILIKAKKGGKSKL
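Purified P. pyralis luciferase, 10 nM final, with Km-level 10 uM D-luciferin and 10 uM ATP in 50 mM Tris acetate pH 7.5, 10 mM Mg acetate, 0.01% Tween-20, 0.05% BSA; 6-point qHTS titration about 60 µM downward; luminescence read.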
Rab9 prom act = qHTS Assay for Rab9 Promoter Activators; 320,000 compounds, 2.8% hits; Potency, µM (series often up to 9.22 µM), for inactives: top-dose activation, negative = inhibition, usual class: activators; AID 485297, 2010; Huh7 Rab9 promoter-luciferase reporter, luminescence, 24 h; also: % of control where 0% means no effect; nearly all actives have a fitted effect of over 60% in size
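Steps: seed 1500 Huh7 Rab9-luc cells per well, rest 2 h at 37 °C; add compound in DMSO; incubate 24 h; add luciferase reagent, 10 min ambient; read luminescence.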
Luc counter = Counterscreen for Luciferase (Kinase-Glo TM) Inhibition. Luciferin 4-monooxygenase (Photuris pensylvanica), Q27757. 200,000 compounds, 0.28% hits. Potency, µM (highest dose often 38.3 µM), for the others: at the top dose activity change, negative = inhibition, actives largely listed as inhibitors. AID 1379, 2008. Kinase-Glo luciferase, ATP luminescence, 8 min; also: % is scaled to controls: 0 for no effect and ±100 for the full control effect; nearly all actives have a fitted effect of over 60% in size
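Substrate mix (final 50 mM imidazole pH 7.2, 50 mM KCl, 7 mM MgCl2, 10 uM ATP, 0.01% Tween 20, 0.05% BSA) plus pin-tool compound, then Kinase-Glo detection mix; 8 min ambient, luminescence read.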
NPC1 prom act = qHTS Assay for NPC1 Promoter Activators; Potency, µM (titrated, usually from 9.22 µM), for inactives: top-dose activation, usual class: activators; Huh7 NPC1 promoter luciferase reporter, 24 h; 320,000 compounds, 2.4% hits; also: % of control where 0% means no effect; nearly all actives have a fitted effect of over 60% in size
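In 1536-well qHTS, Huh7 cells harboring an NPC1 promoter–luciferase construct received compound for 24 h; activation was quantified by luminescence following luciferase reagent addition.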
SMN2 splice enh = qHTS Assay for Enhancers of SMN2 Splice Variant Expression; AID 1458, 2008; 210,000 compounds, 2.8% hits; Potency, µM (series often up to 46.1 µM), for inactives: top-dose activity change, positive = activation, most hits filed as activators; HEK293 SMN2-luciferase splicing reporter, luminescence, 30-36 h; also: % of control where 0% means no effect; nearly all actives have a fitted effect of over 55% in size
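HEK293 cells carry an SMN2 minigene-luciferase reporter in which exon 7 inclusion puts luciferase in frame. Cells were seeded at 2000 cells/well, attached for 10-12 hours, then exposed to compounds for 30-36 hours at 37C before ONE-Glo luminescence.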
The depositor's hits bear a star; ? = inconclusive; . = no result shown; [ ] = remark or other dose. Calls follow the shape of the dose curve; as a rule, active = well fitted curve in the direction sought with a large enough effect; inconclusive = small, poorly fitted or top-dose-only effect, or another doubt; inactive = no such curve, though single readings can be large; an effect the other way counts as inactive or inconclusive. Potency is read from the fitted curve at half-maximal effect.

SMILES	FLuc modulator	Rab9 prom act	Luc counter	NPC1 prom act	SMN2 splice enh
O=C(O)c1cc(OCc2ccccc2)cc(OCc2ccccc2)c1	1%	-8%	.	-1%	.
Cc1cc(C)c2c(CC(=O)Nc3c(C(=O)c4ccc(F)cc4)oc4ccccc34)coc2c1	-2%	.	.	.	20%
Nc1nc(NC(=O)c2cccs2)nn1-c1ccccc1	17µM*	2.5µM*	6%	2.8µM*	11µM*
COc1ccc(N(C(=O)c2cccc([N+](=O)[O-])c2)S(=O)(=O)c2cccs2)cc1	-1%	-4%	-1%	0%	1%
COCCOC(=O)c1ccccc1C(=O)OCCOC	.	.	.	.	-4%
CCOCCCNC(=O)Cn1ncc2c([nH]c3ccc(C)cc32)c1=O	4%	.	.	.	.
CCn1cc(Br)c(C(=O)Nc2ccc(OC)cc2)n1	15µM*	29%	-13%	?	14µM*
O=C(c1cnc(N2CCCCC2)c2ccccc12)N1CCN(c2ccccc2F)CC1	-12%	.	.	.	.
CC1C=CCC2C(=O)N(c3cccc(C(=O)N4CCN(c5ccc(F)cc5)CC4)c3)C(=O)C12 (stereo not drawn)	12µM*	3.2µM*	-6%	2.8µM*	?
CC1=Nc2cc(C(=O)NC(C)C)ccc2Sc2ccc(C)cc21	?	.	.	.	-15%
c1coc(-c2nnc(-c3cccs3)o2)c1	?	?	-6%	?	11µM*
COCc1nc2oc3ccc(F)cc3c(=O)c2cc1C(=O)OC	?	?	.	2.8µM*	.
S=C(c1ccc(-c2ccc(Br)cc2)o1)N1CCCCC1	?	-1%	-2%	-5%	.
N#C/C(=C/c1ccc(N2CCCCC2)o1)C(=O)Nc1ccc2ccccc2c1	3.4µM*	6%	-4%	6%	-48%
COc1ccc(C(=O)/C=C/c2ccc(OC)c(COc3ccc(F)cc3)c2)cc1	5.4µM*	19%	.	2%	.
C=CCn1c(NCc2ccccc2O)nc2ccccc21	?	7%	.	23%	.
CCOc1ccc(NC(=O)c2ccccn2)cc1	0.48µM*	0.13µM*	13µM*	?	0.79µM*
Cc1cn2nc(N)c3ccccc3c2n1	0%	0%	-1%	-12%	1%
O=C(NCc1cccnc1)c1cc(-c2cccs2)on1	?	?	-2%	?	0%
Cc1cccc(C(=O)OC2CCOC2=O)c1O (stereo not drawn)	-1%	-3%	.	-6%	.
CC(=O)O[C@H]1Cc2ccccc2N(C(N)=O)c2ccccc21	.	-7%[46.1 µM]	.	0%[46.1 µM]	.
Nc1c(C(=O)O)cnc2c(-c3ccc(Cl)cc3)cnn12	3µM*	1µM*	-17%	1.4µM*	11µM*
O=C(Cn1nc2c(cc1=O)CCCC2)NCc1ccccc1	2%	.	.	.	.
Cc1cc(-n2c(C)cc(C(=O)COc3ccc(F)c(F)c3)c2C)no1	17µM*	?	.	28%	.
COc1ccc(/C(N)=N/OC(=O)c2ccc(Br)o2)cc1	6µM*	?	.	?	.
SMILES	FLuc modulator	Rab9 prom act	Luc counter	NPC1 prom act	SMN2 splice enh
CC1CC(C)CN(CC(=O)Nc2ccc3c(c2)OCCO3)C1 (stereo not drawn)	15µM*	?	-7%	?	-32%
Cc1ccc(-c2nc(-c3cccnc3)no2)cc1	1.5µM*	.	-24%	.	10µM*
O=C(O)Cc1ccc(NC(=O)c2cnccn2)cc1	?	0%	-9%	-1%	-7%
Cc1c(Cl)cccc1Nc1nc(NCCO)c2ccccc2n1	15µM*	-4%	.	4%	.
CC1CCN(c2nc3ccc(C(=O)O)cc3s2)CC1	0.21µM*	-49%	-5%	-48%	-53%
Cc1ccc(/C=N/NC(=O)c2ccccn2)s1	?	0.5µM*	?	1.3µM*	4µM*
Cc1ccc(S(=O)(=O)NCCc2nnc3ccc(SCC(=O)Nc4ccc(F)cc4F)nn23)cc1	0%	.	.	.	.
O=C(NCC1CCCO1)c1cn(-c2ccccc2)nc1-c1ccccc1 (stereo not drawn)	6.7µM*	3%	.	14%	.
O=C(Nc1cccc(C(=O)N2CCN(c3ccccc3)CC2)c1)c1nsc2ccccc12	2.7µM*	.	.	.	.
Clc1ccccc1OCc1nnc(-c2ccccc2Br)o1	12µM*	?	1%	3.5µM*	?
CCOc1cccc2cc(-c3cn4c(n3)sc3ccccc34)c(=O)oc12	0.48µM*	.	.	.	.
CCOc1ccc(NC(=O)c2nccnc2CO)cc1	9.5µM*	2.8µM*	7.9µM*	1.4µM*	8.9µM*
COC(=O)c1nn(-c2ccc3c(c2)OCO3)cc1O	11µM*	20%	?	?	?
C/C(=N\Nc1nc2ccccc2c(=O)n1O)c1ccco1	11µM*	3.2µM*	.	30%	.
CC(C)(C)C(=O)NC1=NN(c2c(Cl)cc(Cl)cc2Cl)C(=O)C1	3%	-3%	-4%	-11%	.
CCOC(=O)c1cnc2nc(NCc3cccc(Br)c3)[nH]n2c1=O	?	.	.	.	14%
O=c1c2sc3ccccc3c2n(Cc2ccccc2F)c(=O)n1CCc1ccccc1	-10%	.	.	.	10%
O=C(Cc1ccccc1)NC(=S)Nc1ccc2oc(-c3ccccc3F)nc2c1	13µM*	?	-2%	?	?
COC(=O)N1C2CC(=O)O[C@@H]3c4cc5c(cc4[C@]1(C)[C@@]3(Br)c1ccccc12)OCO5	.	.	-9%[7.66 µM]	.	-30%[9.22 µM]
